Screening data deposited in PubChem BioAssay by several laboratories.
Most compounds without a hit are left out; they make up all but 0.82% or so of the library.
TcdB inh: TcdB glycohydrolase inhibitors, primary screen, biochemical, single point, plate reader | Toxin B (Clostridioides difficile), P18177 | TcdB glycohydrolase enzymatic assay | inhibition, % at 9.99 µM | 0.24% of 350,000 active | AID 652162, 2013; in the data active = inhibition above about 10%
PrPC surface inh: inhibitors of human cell surface prion protein PrPC, primary screen, cell-based, TR-FRET; Major prion protein (Homo sapiens), P04156; TR-FRET read-out; inhibition, % at 13.8 µM; 0.43% of 370,000 active; AID 720596, 2013; in the data active = inhibition above about 24%; also: 0% = median of the test wells and 100% = reference compound wells
DUSP3 inh: VHR1 phosphatase inhibitors, primary screen, biochemical, absorbance, uHTS. Dual specificity protein phosphatase 3 (Homo sapiens), P51452. recombinant VHR phosphatase, pNPP absorbance. inhibition, % at 13.3 µM. 0.52% of 290,000 active. AID 1654, 2009; in the data active = inhibition above about 50%
Target sequence (P51452 whole entry, looked up): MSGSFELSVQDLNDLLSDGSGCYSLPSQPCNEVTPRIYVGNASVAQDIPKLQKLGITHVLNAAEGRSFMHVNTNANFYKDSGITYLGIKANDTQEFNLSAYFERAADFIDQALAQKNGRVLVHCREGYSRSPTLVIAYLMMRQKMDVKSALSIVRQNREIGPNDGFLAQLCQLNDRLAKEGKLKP
* = called active by the depositor; x = no result given.

SMILES	TcdB inh	PrPC surface inh	DUSP3 inh
CC(=O)C(Sc1ccc2nnc(-c3ccc(F)cc3)n2n1)C(C)=O	4.5	-6.7	25.2
S=c1nc(-c2ccc(Cl)cc2)[nH][nH]1	12.2*	-2.1	8.7
Cc1ccc(C(=O)NC(C)c2ccc(-n3ccnc3)cc2)cc1 (configuration not stated)	1.5	1.3	-7.2
O=C(N/N=C/c1ccc(OC(=O)c2cccs2)cc1)c1ccccn1	-0.4	4.3	52.8*
CCOC(=O)c1ccc[n+](CC(=O)c2ccc(NC(=O)c3ccccc3)cc2)c1	12.4*	9.5	10.8
Cc1ccc(C)c(N(C(=O)c2csnn2)C(C(=O)NC2CCCCC2)c2ccccn2)c1 (configuration not stated)	1.0	2.9	50.4*
O=C(Cc1ccccc1)NNC(=S)NC(=O)c1cccnc1	18.8*	-5.6	12.0
COC(=O)[C@H]1COC(c2ccc(OCCCO)cc2)=N1	0.0	x	x
COc1ccc(NC(=O)Nc2ccc3c(c2)CC(=O)N([C@H](C)CO)C[C@@H](C)[C@H](CN(C)C(=O)NC(C)C)O3)cc1	1.7	x	x
CC(=O)N1CCc2c(sc(NC(=O)Cc3ccc(C)cc3C)c2C#N)C1	-1.4	1.8	57.7*
Cc1noc(C)c1NC(=O)N(C)C[C@@H]1OCCCC[C@@H](C)Oc2ccc(NS(=O)(=O)c3ccc(Cl)cc3)cc2C(=O)N([C@@H](C)CO)C[C@H]1C	-0.2	x	x
O=c1[nH]ncc2c3ccccc3n(Cc3ccccc3)c12	x	8.3	18.6
Cc1nc2[nH]c(=S)[nH]c2c(=O)[nH]1	28.5*	-3.1	x
O=c1c2[nH]c3ccc(Cl)cc3c2ncn1CCN1CCCCC1	x	-5.8	15.3
C[C@@H]1CN([C@@H](C)CO)C(=O)c2cccc(NC(=O)c3ccncc3)c2O[C@H]1CN(C)C(=O)Nc1ccc(F)cc1	-2.6	x	x
Cc1c(C(=O)O)[nH]c2ccc([N+](=O)[O-])cc12	0.6	-3.1	-11.3
O=C(NCCN1CCCCCC1)C1CCN(S(=O)(=O)N2CCOCC2)CC1	x	-0.2	19.9
c1ccc2c(c1)CCN(CCCNc1nc3ccccc3n3cnnc13)C2	0.6	-10.6	54.2*
C[C@H]1CN([C@@H](C)CO)S(=O)(=O)c2ccc(C#Cc3ccccc3)cc2O[C@H]1CN(C)CC1CC1	0.4	x	x
Nc1nc(CSc2nc3ccccc3s2)nc(N2CCOCC2)n1	-0.6	7.0	53.0*
O=C(C[C@@H]1CC[C@@H]2[C@H](COC[C@@H](O)CN2S(=O)(=O)c2cccc(Cl)c2)O1)Nc1ccccc1	0.7	x	x
O=C(COc1ccc2ccccc2c1Br)Nn1cnnc1	x	18.8	-5.8
CC(C)C#Cc1cnc2c(c1)C(=O)N([C@@H](C)CO)C[C@@H](C)[C@@H](CN(C)C(=O)c1ccc3c(c1)OCO3)O2	-0.6	x	x
O=C(C1CCCC1)N1C[C@@H]2[C@H](c3ccccc31)[C@H](CO)N2C(=O)c1cccnc1	-0.9	x	x
COc1ccc(OC)c(N(CC(=O)NC2CC3CCC2C3)S(=O)(=O)c2ccccc2)c1 (configuration not stated)	-1.1	-7.1	59.1*
SMILES	TcdB inh	PrPC surface inh	DUSP3 inh
O=C(NCC[C@H]1CC[C@H](NC(=O)C2CCCCC2)[C@H](CO)O1)Nc1ccc(Cl)cc1	-1.1	x	x
COc1ccc(C(C(=O)NC2CCCC2)N(C(=O)c2snc(-c3ccc(F)cc3)c2N)c2ccc(F)cc2)cc1 (configuration not stated)	x	2.4	3.6
CCOC(=O)N1CCN(C(=O)CCCN2C(=O)CSc3nc(C)cc(C)c32)CC1	x	-1.9	51.0*
S=c1nc(-c2ccccc2)n(CCCN2CCOCC2)c2c1CCCC2	x	-2.2	25.8
COc1ccc(CN2CCC(CNC(=O)Nc3ccc(Cl)cc3)CC2)cc1	x	-9.9	x
Cc1nccc2c1[nH]c1ccccc12	0.7	5.7	13.3
S=C(NCc1ccncc1)Nc1ccccc1	0.9	1.0	19.1
COc1ccc2c3c(n(C)c2c1)[C@@H](CO)N(C(=O)NC(C)C)CC31CN(CC2CCOCC2)C1	0.7	x	x
O=C(C[C@H]1CC[C@@H]2[C@H](COC[C@H](O)CN2C(=O)c2cccnc2)O1)Nc1ccc(-c2ccccc2)cc1	0.5	x	x
CCOc1ccccc1N(C(C)=O)S(=O)(=O)c1ccc(Cl)cc1	1.1	-1.9	-2.0
Cc1ccc(Cn2c(=O)oc3ccccc32)cc1	1.3	-0.1	15.5
C[C@H]1CCCCO[C@H](CN(C)C(=O)Nc2ccccc2)[C@@H](C)CN([C@@H](C)CO)C(=O)c2cc(NS(=O)(=O)c3ccc(Cl)cc3)ccc2O1	1.3	x	x
O=C(C[C@H]1CC[C@@H]2[C@H](COC[C@H](O)CN2S(=O)(=O)c2ccc(F)cc2)O1)N[C@@H]1CCN(Cc2ccccc2)C1	-1.9	x	x
N#CC1(N2CCN(C(=O)c3ccccc3)CC2)CCCCC1	0.9	-0.9	53.9*
COc1ccc(NC(=O)N(C)C[C@H]2Oc3cc(-c4cccc(C(=O)N(C)C)c4)ccc3S(=O)(=O)N([C@@H](C)CO)C[C@@H]2C)cc1	0.9	x	x
COCCNC(=O)CSc1nc(-c2ccc(OC)c(OC)c2)cc(C(F)(F)F)n1	x	-1.9	-13.2
CCNC(=O)[C@H]1[C@H](CO)[C@H]2Cn3c(ccc(-c4ccccc4F)c3=O)[C@H]2N1CC	-0.9	x	x
C[C@@H]1CN([C@H](C)CO)C(=O)c2cc(NC(=O)NC3CCCCC3)ccc2O[C@@H](C)CCCCO[C@@H]1CN(C)S(=O)(=O)c1ccccc1	0.0	x	x
CCS(=O)(=O)c1nc(S(=O)(=O)c2ccc(Cl)cc2)c(N2CCC(C(N)=O)CC2)s1	0.9	-2.6	55.5*
CC1(C)Cc2c(sc3ncn4nnnc4c23)CO1	x	x	51.7*
N#CC1=C(N)SC(N)=C(C#N)C1c1cccc(O)c1	1.4	27.2*	16.8
O=C(COc1nsnc1N1CCOCC1)Nc1ccc([N+](=O)[O-])cc1	-1.0	-0.8	-8.1
CC(C)NC(=O)N[C@H]1C=C[C@H](CC(=O)NCCCN(C)C)O[C@@H]1CO	1.1	x	x
C=CCOc1nc2c(c(=O)n(C)c(=O)n2C)n1Cc1ccccc1Cl	x	10.1	16.2
COc1ccc(S(=O)(=O)Nc2ccc3c(c2)CC(=O)N([C@@H](C)CO)C[C@H](C)[C@@H](CN(C)CC2CCCCC2)O3)cc1	0.2	x	x
CCc1cccc(CC)c1NC(=O)C1SC(=Nc2ccccc2C)C(c2nc3ccccc3s2)=C1N (configuration not stated)	x	24.5*	17.5
Cc1ccc(S(=O)(=O)N(C)C[C@H]2OCCCC[C@H](C)Oc3ccc(NC(=O)Cc4ccccc4)cc3C(=O)N([C@H](C)CO)C[C@@H]2C)cc1	0.8	x	x
